This is a sample that favours compounds with a hit; in the whole collection about 1.5% have one here.
EBV gp42 inh: blocks Epstein-Barr virus glycoprotein 42 binding. Q1HVG2. Fluorescence polarization binding assay, mP read-out. inhibition, % (tested at 21.74 µM). hit rate 0.42% among 220,000. AID 1085; in the data active = inhibition above about 50%
Target sequence (Q1HVG2 whole entry, looked up): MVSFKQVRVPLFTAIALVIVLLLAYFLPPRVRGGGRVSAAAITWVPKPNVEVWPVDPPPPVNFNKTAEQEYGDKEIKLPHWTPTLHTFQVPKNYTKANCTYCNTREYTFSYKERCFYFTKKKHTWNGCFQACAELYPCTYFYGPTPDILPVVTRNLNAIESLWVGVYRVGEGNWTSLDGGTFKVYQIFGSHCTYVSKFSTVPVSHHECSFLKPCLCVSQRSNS
eLon inh: inhibits E. coli Lon protease; P0A9M0; purified E. coli Lon protease, fluorescence polarization; inhibition, % at 7.94 µM; hit rate 0.42% among 360,000; AID 602123; in the data active = inhibition above about 13%, passing the limit was not always enough
Bcl-xL primary: inhibitors of human Bcl-xL | GST-Bcl-xL / FITC-Bim BH3 peptide fluorescence polarization | inhibition, % at 10.9 µM | hit rate 0.7% among 320,000;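 active = inhibition above the mean of all tested compounds plus 3 SD, cutoff set per campaign, cut at about 30% in these data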;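 also: inhibitors lower millipolarization by displacing the labeled peptide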
Target sequence (Q07817 whole entry, looked up): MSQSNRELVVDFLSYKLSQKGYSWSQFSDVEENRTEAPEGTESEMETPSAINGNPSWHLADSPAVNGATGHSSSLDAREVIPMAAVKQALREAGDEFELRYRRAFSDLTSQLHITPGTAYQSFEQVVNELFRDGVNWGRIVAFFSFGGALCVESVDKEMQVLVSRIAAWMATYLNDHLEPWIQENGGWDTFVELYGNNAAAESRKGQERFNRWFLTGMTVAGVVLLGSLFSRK
MEX-5 binding: C. elegans MEX-5 TCR-2 RNA binding activity; Q9XUB2; MEX-5/FITC-TCR2 RNA binding, fluorescence polarization; active compounds read low; activity score (negative = inhibition of binding), % at 10 µM; hit rate 0.38% among 300,000; AID 1832;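 active = inhibition past about -25% in most replicates, and total fluorescence under double the plate's negative control median, limit read from the data; inconclusive = replicates evenly split on the limit, or fluorescence at least double controls; inactive = too little inhibition in most replicates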
GLD-1 RNA inh: GLD-1-TGE RNA interaction inhibition (C. elegans); Q17339; purified GLD-1 + fluorescein TGE RNA, fluorescence polarization; inhibition, % at 5.96 µM; hit rate 0.44% among 320,000;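 active = percent inhibition above a per-plate cutoff, the plate mean of test compounds plus 3 SD, cut at about 30% in these data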
MCL1 BIM primary: disrupts human MCL1 binding to BIM-BH3 peptide; Q07820; GST-MCL1 / FITC-Bim-BH3 fluorescence polarization; inhibition, % at 10.9 µM; hit rate 0.68% among 320,000; AID 2057;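 active = inhibition above the mean inhibition of all tested compounds plus 3 SD, set per campaign, cut at about 40% in these data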;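 also: higher means more loss of mP so more displacement of Bim peptide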
Of the large screens only hits and unclear results are named; the others gave an inactive call.

c1cc2c(cc1NC1CCCCCC1)OCO2	Bcl-xL primary 34, MCL1 BIM primary 47 (no result: EBV gp42 inh)
CCN(CC)c1ccc2nc3c4ccccc4c(=O)cc-3oc2c1	none (no result: EBV gp42 inh, eLon inh, Bcl-xL primary, GLD-1 RNA inh, MCL1 BIM primary)
O=C(c1cc(F)ccc1F)C1CCCN(C(=O)CCc2cnccn2)C1 (centres undefined)	none
CC1=CC(=Nc2c(C)n(C)n(-c3ccccc3)c2=O)C=C(C)C1=O	none
CC(=O)NC(=S)Nc1ccc(NC(=S)NC(=O)/C=C/c2ccco2)cc1	none
c1ccc(-c2nc(-c3ccccn3)nc(-c3ccccn3)n2)nc1	MEX-5 binding -39
O=[N+]([O-])c1ccc(-c2cn3nc(-c4ccccc4)c(-c4ccccc4)nc3n2)cc1	EBV gp42 inh 111
Cc1nc2ccc(C(=O)N3CCN(Cc4ccccc4)CC3)cc2[nH]1	none (no result: EBV gp42 inh)
Cn1cc(/C=C2\SC(=S)N(NC(=O)c3cccc(Cl)c3)C2=O)c2ccccc21	EBV gp42 inh 165 (no result: Bcl-xL primary, MEX-5 binding, GLD-1 RNA inh, MCL1 BIM primary)
CSC1=NSC2=NC(=O)/C(=C/c3coc4ccc(O)cc4c3=O)C(=N)N12	EBV gp42 inh 63, Bcl-xL primary 52, MEX-5 binding inconclusive
C=CCn1c(=O)/c(=C\c2ccsc2)s/c1=C(/C#N)C(=O)NCCN1CCOCC1	MEX-5 binding -46
COC(=O)CN1C(=O)COc2ccc(S(=O)(=O)N3CCCCCC3)cc21	none (no result: EBV gp42 inh)
COc1ccccc1C(=O)COC(=O)Cc1ccccc1F	none (no result: EBV gp42 inh, Bcl-xL primary, MEX-5 binding, MCL1 BIM primary)
Nc1ccccc1-c1ccccc1N	none
CC(=O)N1CCOc2ccc(S(=O)(=O)N3CCN(c4cc(C)ccc4C)CC3)cc21	none (no result: EBV gp42 inh)
O=C(COC(=O)c1ccccc1NC(=O)c1ccco1)Nc1ncc(Cl)cc1Cl	none
CC1(OC(=O)c2cccs2)C(=O)C=C2C=C(C3CC3)OC=C2C1=O (centres undefined)	GLD-1 RNA inh 35 (no result: EBV gp42 inh)
Cc1ccc2c(c1)[C@H]1[C@H](CO2)[C@H](c2ccccc2)[C@]2(C)C(=O)N(Cc3ccc(F)cc3)CC(=O)N12	GLD-1 RNA inh 52 (no result: EBV gp42 inh, Bcl-xL primary, MEX-5 binding, MCL1 BIM primary)
Cn1c(=O)c2[nH]c(-c3ccc(S(=O)(=O)O)cc3)nc2n(C)c1=O	none (no result: EBV gp42 inh)
COc1ccc(C(NC(=O)c2cc(OC)ccc2OC)c2ccccc2)cc1 (centres undefined)	none (no result: EBV gp42 inh)
COc1cc(/C=N/NC(=O)c2cc(-c3ccco3)nc3ccccc23)cc(OC)c1O	none
CC(C)OC(=O)/C(=C\C=C\c1ccccc1)NC(=O)c1ccccc1	none
COc1ccc(C(=O)CSc2nnc(-c3ccco3)c(-c3ccco3)n2)cc1	none (no result: Bcl-xL primary, GLD-1 RNA inh, MCL1 BIM primary)
Cc1cc2c(c(=O)n1Cc1ccco1)C(c1cccnc1)C(C#N)=C(N)O2 (centres undefined)	Bcl-xL primary 47, MCL1 BIM primary 45
CN(Cc1ccccc1)C(=O)c1cccc(NC(=O)Cc2ccc(NC(=O)C3CCCN(C(=O)c4ccccc4)C3)cc2)c1 (centres undefined)	none (no result: EBV gp42 inh, Bcl-xL primary, MEX-5 binding, GLD-1 RNA inh, MCL1 BIM primary)
O=C(NNC(=O)c1sccc1-n1cccc1)c1cccc(Cl)c1	EBV gp42 inh 67
O=C1OC2(c3ccccc31)c1cc(I)c(O)c(I)c1Oc1c2cc(I)c(O)c1I	Bcl-xL primary 88, GLD-1 RNA inh 51, MCL1 BIM primary 87 (no result: EBV gp42 inh, eLon inh, MEX-5 binding)
Cc1nc2ccccc2c2oc(C(=O)Nc3ccc4c(c3)OCCO4)cc12	MEX-5 binding -28
Nc1cc2sc(-c3ccc(C(=O)O)cc3)nc2cc1Cl	none
O=c1c2ccccc2oc2ccc(NCCCn3ccnc3)cc12	MEX-5 binding -27 (no result: EBV gp42 inh)
Cc1ccc(CNC(=O)CN2C(=O)NC3(CC(C)CC(C)(C)C3)C2=O)cc1 (centres undefined)	none (no result: EBV gp42 inh, MEX-5 binding)
O=C(c1ccco1)N1CCN(C(=O)c2cc(-c3ccncc3)nc3ccc(Br)cc23)CC1	none (no result: EBV gp42 inh)
O=C(COc1ccc([N+](=O)[O-])cc1)NN=C1CCCC1	none
COc1ccc(CNCC(O)(c2ccc(Cl)cc2)c2ccc(Cl)cc2)cc1OC	none
CC(C)[C@@H](C(=O)N[C@@H](Cc1ccccc1)C(=O)O)N1C(=O)N2CCc3c([nH]c4ccccc34)[C@@]2(C)C1=O	none (no result: EBV gp42 inh)
COc1ccc(-c2cn3nc4c(nc3n2)CCCC4)cc1	EBV gp42 inh 96 (no result: Bcl-xL primary, MEX-5 binding, GLD-1 RNA inh, MCL1 BIM primary)
COC(=O)COc1ccc2c(c1)O/C(=C\c1ccco1)C2=O	Bcl-xL primary 75 (no result: EBV gp42 inh)
Cc1cccc(NC2=Nc3ccccc3N3C2=Nc2c(c(C)nn2-c2ccccc2)C3c2ccc(O)c(O)c2)c1 (centres undefined)	Bcl-xL primary 48, MEX-5 binding inconclusive, MCL1 BIM primary 42
O=C1C2=C(SCCS2)C(=O)N1c1ccccc1	MEX-5 binding -45
CCn1c(CSc2n[nH]c(N)n2)nc2cc(C(=O)O)ccc21	EBV gp42 inh 64
CN1CCN(c2ccc(CNC(=O)c3ccc(-c4ccc(F)c(F)c4)c4ccoc34)cc2)CC1	none (no result: EBV gp42 inh, Bcl-xL primary, MEX-5 binding, GLD-1 RNA inh, MCL1 BIM primary)
Cc1ccc(NC2=Nc3ccccc3N3C2=Nc2c(c(C)nn2-c2ccccc2)C3c2ccc(O)c(O)c2)cc1 (centres undefined)	EBV gp42 inh 78 (no result: Bcl-xL primary, MEX-5 binding, GLD-1 RNA inh, MCL1 BIM primary)
CCOC(=O)C1=C(Cc2ccc(C)cc2)C(=O)c2ccccc2C1=O	GLD-1 RNA inh 42.8 (no result: eLon inh)
COc1ccc2c(c1OC)C(=O)N1C(C(=O)O)Cc3c([nH]c4ccccc34)C21 (centres undefined)	Bcl-xL primary 48, MCL1 BIM primary 47
c1ccc(C2=NNC(c3ccccn3)=NN2)nc1	MEX-5 binding -36 (no result: EBV gp42 inh)
COc1cc(/C=C2\C(=O)NN(c3ccccc3)C2=O)cc([N+](=O)[O-])c1O	MEX-5 binding -30
O=C(O)CCCN1C(=O)/C(=C/c2ccc(-c3nc4ccccc4s3)o2)SC1=S	MEX-5 binding -29
Cc1cc(=O)[nH]c(N/N=C/c2ccc(O)c(O)c2)n1	MEX-5 binding -42 (no result: EBV gp42 inh)
COc1ccc(Cl)cc1NC(=O)CCNC(=O)Cn1ccc2ccccc2c1=O	none (no result: EBV gp42 inh)
Cc1ccc(OCC(=O)OCC(=O)NC2CC2)cc1C	none (no result: EBV gp42 inh, MEX-5 binding)
Cc1cnc(C(=O)OCC(=O)NC(C)c2ccccc2)cn1 (centres undefined)	none (no result: EBV gp42 inh, Bcl-xL primary, MEX-5 binding, MCL1 BIM primary)
CC1(C)Oc2ccc3ccc(=O)oc3c2C(/C=N/O)=C1Cl	none (no result: EBV gp42 inh)
Cc1ccn2c(=O)nc(SCC(=O)Nc3cc(C)on3)nc2c1	MEX-5 binding -26 (no result: EBV gp42 inh)
CCn1cc(C(=O)NCc2ccco2)c(=O)c2cc(S(=O)(=O)N3CCCCCC3)ccc21	none
CCn1cc(C(=O)NCc2ccccn2)c(=O)c2cc(S(=O)(=O)N3CCCCC3)ccc21	EBV gp42 inh 111, MEX-5 binding -72 (no result: eLon inh, Bcl-xL primary, GLD-1 RNA inh, MCL1 BIM primary)
O=C(O)c1ccc(NS(=O)(=O)c2ccc3c(c2)C(=O)c2ccccc2C3=O)cc1	Bcl-xL primary 37, MEX-5 binding inconclusive
O=C(NC1CCCCCCC1)c1ccc2c(c1)OCO2	none
COc1ccc(OC)c(C2=C/C(=C/c3ccccn3)C(=O)O2)c1	Bcl-xL primary 31, MEX-5 binding -42
O=C(NC12CC3CC(CC(C3)C1)C2)c1ccc(-c2ccccc2Cl)o1	eLon inh 19
COc1cc(-n2cnnn2)ccc1S(=O)(=O)N1CCOCC1	Bcl-xL primary 32
CCCNC(=O)Cn1c(=O)/c(=C\c2ccc(-c3cccc([N+](=O)[O-])c3)o2)s/c1=C\C(=O)C(C)(C)C	EBV gp42 inh 69
CN1/C(=C\P(=O)(N(C)C)N(C)C)C(C)(C)c2ccccc21	Bcl-xL primary 45, GLD-1 RNA inh 59, MCL1 BIM primary 47
CC(/C=C/C=C/c1ccccc1)=N/NC(=O)CNc1ccccc1C	none
